Data: paper PMC5540273 (PLoS ONE, 2017)

Experiments:
Conditions in all cases: concentration: 1 μM, replicates: in singlicate; n = 1
PIK4CB = tested on: T1, PIK4CB
T1 construct: gene PI4KB

PIKFYVE = tested on: PIKFYVE
PIM1 = tested on: PIM1
PIM2 = tested on: PIM2
PIM3 = tested on: PIM3
PIP5K1A = tested on: PIP5K1A
PIP5K1C = tested on: PIP5K1C
PIP5K2B = tested on: PIP5K2B
PIP5K2C = tested on: T2, PIP5K2C
T2 construct: gene PIP4K2C

PKAC-alpha = tested on: T3, PKAC-alpha
T3 construct: gene PRKACA

PKAC-beta = tested on: T4, PKAC-beta
T4 construct: gene PRKACB

PKMYT1 = tested on: PKMYT1
PKN1 = tested on: PKN1
PKN2 = tested on: PKN2
PLK1 = tested on: PLK1
PLK2 = tested on: PLK2
PLK3 = tested on: PLK3
PLK4 = tested on: PLK4
PRKCD = tested on: PRKCD
PRKCE = tested on: PRKCE
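Note: KINOMEscan kinase panel screen.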

| Structure (SMILES) | %Inh (PIK4CB) [%] | %Inh (PIKFYVE) [%] | %Inh (PIM1) [%] | %Inh (PIM2) [%] | %Inh (PIM3) [%] | %Inh (PIP5K1A) [%] | %Inh (PIP5K1C) [%] | %Inh (PIP5K2B) [%] | %Inh (PIP5K2C) [%] | %Inh (PKAC-alpha) [%] | %Inh (PKAC-beta) [%] | %Inh (PKMYT1) [%] | %Inh (PKN1) [%] | %Inh (PKN2) [%] | %Inh (PLK1) [%] | %Inh (PLK2) [%] | %Inh (PLK3) [%] | %Inh (PLK4) [%] | %Inh (PRKCD) [%] | %Inh (PRKCE) [%] |
| --- | --- | --- | --- | --- | --- | --- | --- | --- | --- | --- | --- | --- | --- | --- | --- | --- | --- | --- | --- | --- |
| Fc1ccc(-c2nn3cccc(F)c3c2-c2ccncc2)cc1 [GW475620] | 0 | 28 | 0 | 0 | 0 | 0 | 28 | 19 | 0 | 11 | 47 | 11 | 9 | 11 | 9 | 69 | 0 | 3 | 19 | 6 |
| O=C(Nc1n[nH]c2nc(-c3cccs3)c(Br)cc12)C1CC1 [SB-735297] | 12 | 2 | 0 | 0 | 0 | 15 | 0 | 0 | 0 | 0 | 2 | 0 | 0 | 0 | 9 | 19 | 7 | 8 | 7 | 19 |
| COc1ccc2cc(-c3nc(-c4ccccc4C(C)C)[nH]c3-c3ccncc3)ccc2c1 [SB-660566] | 0 | 0 | 15 | 0 | 0 | 18 | 0 | 38 | 0 | 0 | 3 | 7 | 24 | 0 | 0 | 0 | 0 | 4 | 0 | 0 |
| COc1ccc(Nc2nccc(N3CCC(NC(=O)C(C)c4ccc(Cl)cc4)CC3)n2)cc1 (centres unmarked) [GSK1379812] | 11 | 0 | 0 | 0 | 2 | 0 | 29 | 63 | 9 | 17 | 8 | 9 | 0 | 6 | 20 | 0 | 0 | 13 | 0 | 1 |
| Cc1cccc2c(-c3ccncn3)c(-c3ccc(F)cc3)nn12 [GW515532] | 0 | 22 | 20 | 0 | 0 | 4 | 31 | 0 | 0 | 7 | 15 | 5 | 23 | 0 | 0 | 0 | 0 | 0 | 5 | 0 |
| COc1ccc(-c2coc3ccc(-c4nnc(C)o4)cc23)cc1 | 0 | 0 | 10 | 21 | 15 | 13 | 14 | 9 | 10 | 3 | 8 | 1 | 7 | 18 | 0 | 0 | 0 | 2 | 5 | 2 |
| COc1cccc(CNC(=O)NC2CCN(c3ccnc(Nc4ccc(F)cc4)n3)C2)c1 (centres unmarked) [GSK1379723] | 11 | 9 | 15 | 0 | 0 | 0 | 11 | 8 | 26 | 0 | 0 | 2 | 4 | 0 | 0 | 0 | 0 | 0 | 0 | 9 |
| Cc1ccccc1-c1cc(-c2c[nH]nc2-c2ccccn2)ccn1 [GW680061] | 0 | 0 | 0 | 0 | 0 | 12 | 39 | 15 | 28 | 0 | 0 | 0 | 0 | 0 | 0 | 0 | 0 | 0 | 0 | 10 |
| Cc1ccccc1Cn1ccn2c(=O)cc(N3CCOCC3)nc12 [GSK2269905] | 9 | 0 | 17 | 0 | 0 | 0 | 11 | 12 | 10 | 0 | 1 | 0 | 0 | 0 | 0 | 0 | 0 | 0 | 0 | 7 |
| COc1ccc(Nc2nccc(N3CCC(NC(=O)c4cc5ccccc5s4)C3)n2)cc1 (centres unmarked) [GSK1379738] | 19 | 0 | 25 | 0 | 21 | 0 | 40 | 13 | 47 | 0 | 0 | 3 | 23 | 0 | 11 | 0 | 0 | 3 | 0 | 17 |
| Cc1ccc(NC(=O)Nc2ccccc2)cc1-c1ccc(C(=O)Nc2ccncc2)cc1 [GSK1398471] | 0 | 0 | 9 | 0 | 4 | 0 | 0 | 6 | 0 | 29 | 0 | 28 | 0 | 2 | 2 | 0 | 0 | 1 | 0 | 0 |
| Cc1c(Cn2c(C)c(C)n3c(=O)cc(N4CCOCC4)nc23)cccc1C(F)(F)F [GSK2328680] | 0 | 0 | 1 | 0 | 0 | 9 | 44 | 20 | 7 | 0 | 0 | 17 | 0 | 0 | 0 | 100 | 0 | 0 | 0 | 0 |
| CSc1ccc(-c2nc3n(c2-c2ccncc2)CCC3)cc1 [SKF-105561] | 24 | 11 | 0 | 0 | 1 | 37 | 0 | 21 | 0 | 5 | 18 | 5 | 0 | 12 | 1 | 29 | 6 | 2 | 9 | 23 |
| COc1ccc(Nc2nccc(N3CCC(NC(=O)C(C)c4ccc(Cl)cc4)C3)n2)cc1 (centres unmarked) [GSK1379735] | 0 | 0 | 0 | 0 | 35 | 8 | 52 | 18 | 25 | 0 | 4 | 0 | 29 | 0 | 0 | 0 | 0 | 0 | 0 | 5 |
| COc1cc2ncnc(Nc3cccc(Br)c3)c2cc1OC.Cl [GI230329] | 0 | 32 | 21 | 0 | 14 | 0 | 79 | 14 | 52 | 0 | 0 | 0 | 0 | 0 | 2 | 0 | 0 | 0 | 3 | 11 |
| COc1cccc(NC(=O)Nc2ccc(C)c(-c3ccc(C(=O)Nc4ccncc4)cc3)c2)c1 [GSK1398474] | 0 | 0 | 15 | 0 | 22 | 0 | 0 | 0 | 0 | 17 | 0 | 0 | 0 | 14 | 0 | 0 | 0 | 6 | 15 | 0 |
| O=c1cc(N2CCOCC2)nc2n(Cc3ccccc3F)ccn12 [GSK2297428] | 0 | 0 | 0 | 0 | 0 | 6 | 31 | 19 | 0 | 0 | 0 | 0 | 7 | 0 | 13 | 0 | 0 | 8 | 0 | 1 |
| COC(=O)C(NC(=O)NC1CCN(c2ccnc(Nc3ccc(F)cc3)n2)C1)c1ccccc1 (centres unmarked) [GSK1379712] | 16 | 28 | 0 | 0 | 0 | 9 | 41 | 17 | 29 | 0 | 0 | 0 | 18 | 0 | 13 | 3 | 4 | 1 | 0 | 18 |
| COc1cccc(C2=C(Nc3cc(Cl)c(O)c(Cl)c3)C(=O)NC2=O)c1 [SB-390767] | 21 | 0 | 0 | 0 | 0 | 0 | 66 | 15 | 15 | 0 | 0 | 4 | 0 | 0 | 0 | 0 | 0 | 0 | 0 | 28 |
| CN1c2ccc(-c3ccc(C(N)=O)cc3)cc2-c2[nH]ncc2S1(=O)=O | 0 | 4 | 9 | 0 | 13 | 0 | 81 | 6 | 64 | 13 | 0 | 0 | 0 | 0 | 4 | 3 | 13 | 0 | 3 | 12 |
| Cc1ccc(NC(=O)Nc2ccccc2F)cc1-c1ccc(C(=O)Nc2ccncc2)cc1 [GSK1398477] | 0 | 0 | 6 | 0 | 0 | 0 | 0 | 0 | 0 | 46 | 32 | 18 | 26 | 12 | 5 | 0 | 0 | 0 | 19 | 4 |
| CNC(=O)c1ccc(C)c(-n2c(C)cc(OCc3ccc(F)cc3F)c(Br)c2=O)c1 | 0 | 40 | 0 | 0 | 0 | 0 | 1 | 0 | 0 | 0 | 74 | 0 | 0 | 19 | 0 | 0 | 0 | 0 | 7 | 35 |
